Data taken from PubChem BioAssay AID1259374 (The Scripps Research Institute Molecular Screening Center, 2018).
The whole screen tested about 650,000 compounds, of which about 5,900 (0.91%) were called active. This excerpt belongs to a sample that is enriched for actives. Unmarked numbers belong to inactive results. No stated cut-off is given here; in the data, active means inhibition above about 50%; inactive means the rest.

target: Microphthalmia-associated transcription factor (Homo sapiens) (UniProt O75030); test: MITF inhibitors, primary screen, biochemical, AlphaScreen, human (AID 1259374); details: AlphaScreen MITF homodimerization, bead proximity signal; at 2.6 µM; stronger effect = higher value;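 further: 0% = vehicle wells with protein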
Sequence (O75030 whole entry, looked up): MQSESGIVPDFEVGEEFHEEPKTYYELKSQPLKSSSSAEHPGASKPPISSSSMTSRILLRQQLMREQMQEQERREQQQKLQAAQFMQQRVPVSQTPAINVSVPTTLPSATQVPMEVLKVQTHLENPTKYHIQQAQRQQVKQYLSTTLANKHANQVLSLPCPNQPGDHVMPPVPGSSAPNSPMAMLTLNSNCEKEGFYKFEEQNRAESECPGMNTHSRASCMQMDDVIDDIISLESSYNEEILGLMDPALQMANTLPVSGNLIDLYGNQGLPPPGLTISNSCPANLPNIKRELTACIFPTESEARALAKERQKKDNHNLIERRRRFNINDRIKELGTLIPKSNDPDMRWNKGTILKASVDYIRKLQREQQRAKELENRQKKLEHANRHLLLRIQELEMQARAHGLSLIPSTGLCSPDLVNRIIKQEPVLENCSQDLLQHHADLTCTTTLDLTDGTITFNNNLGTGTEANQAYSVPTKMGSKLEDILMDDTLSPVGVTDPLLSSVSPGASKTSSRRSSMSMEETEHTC

Row | Structure (SMILES) | inhibition
1 | COc1ccc(-n2nc(C(=O)N3CCC(C(N)=O)CC3)c3ccccc3c2=O)c(OC)c1 | 11.6%
2 | COc1ccccc1CN1CCN(S(=O)(=O)c2ccc([N+](=O)[O-])cc2)CC1 | 39.9%
3 | COc1cc2nc(-c3cccc(C(C)=O)c3)nc(N)c2cc1OC | 60.9% (active)
4 | OCC1CCN(C2CCCN(Cc3cccc(-c4ccco4)c3)C2)CC1 (stereo not given) | 3.07%
5 | COc1cc(CN2CCN(C(=O)C(c3ccccc3)c3ccccc3)CC2)cc(OC)c1OC | 53.1% (active)
6 | CCOc1ccc(CN2CCN(Cc3ccc(OCC)cc3)C(CCO)C2)cc1 (stereo not given) | 8.91%
7 | CC(C)c1ccc(NC(=O)CSc2nnc(CNC(=O)c3ccccc3)n2C)cc1 | 14%
8 | COc1ccc(C2=NN(c3nc(-c4ccccc4)c4cc(Cl)ccc4n3)C(c3ccc([N+](=O)[O-])cc3)C2)cc1 (stereo not given) | -4.92%
9 | COc1ccc(S(=O)(=O)N2CCN(Cc3ccccc3Cl)CC2)cc1 | 8.12%
10 | Cc1ccc(CNC(=O)Cn2ncc3c2-c2ccccc2OC3)cc1 | 4.23%
11 | O=C(Nc1ccc2c(c1)OCO2)C(c1ccccc1)N1CCC(Cc2ccccc2)CC1 (stereo not given) | -8.34%
12 | CN(C)/C=C/C=C/C=C1\CCC\C(=C/C=C/C=C/N(C)C)C1=O | 98.9% (active)
13 | CC1CCN(S(=O)(=O)c2ccc(F)c(C(=O)Nc3cc(Cl)ccc3Cl)c2)CC1 | -3.2%
14 | CC(=O)c1ccc(OCC(=O)N2CCOCC2)cc1 | -0.62%
15 | CCOc1ccc(Cl)cc1/C=C1/SC(=S)N(CCC(=O)O)C1=O | -26.2%
16 | O=C1C(=O)N(Cc2cccnc2)C(c2ccncc2)/C1=C(\O)c1ccccc1 (stereo not given) | 11.9%
17 | O=C(COc1ccccc1)Nc1ccc(N2CCC(NCCc3cccs3)CC2)cc1 | 8.32%
18 | COc1ccc(S(=O)(=O)/N=C2/C=C(Nc3ccc(O)cc3)C(=O)c3ccccc32)cc1 | 20%
19 | O=C(Nc1ccc2c(c1)OCO2)C(c1ccccc1)N(Cc1ccccc1)Cc1ccccc1 (stereo not given) | 75.7% (active)
20 | O=C(NCCc1ccccc1)c1c[nH]c2ccc(S(=O)(=O)N3CCc4ccccc43)cc2c1=O | 5.29%
21 | N#CCSc1nc2[nH]ncc2c(=O)n1-c1cccc(C(F)(F)F)c1 | 1.44%
22 | C/C(CC(=O)Nc1ccc(Cl)cc1C)=N\NC(=O)c1ccc([N+](=O)[O-])c(Cl)c1 | 14%
23 | COc1cccc(CN2CCN(C/C=C/c3ccccc3)CC2)c1OC | 63.1% (active)

Row | Structure (SMILES) | inhibition
24 | COc1cccc(/C=N/NC(=O)COc2cccc(Cl)c2)c1 | 1.05%
25 | Cc1[nH]c2ccccc2c1CN1CCN(Cc2ccc3c(c2)OCO3)CC1 | 38.3%
26 | CC1CCN(S(=O)(=O)c2ccc(Cl)c(C(=O)Nc3ccccc3[N+](=O)[O-])c2)CC1 | 51% (active)
27 | Cc1cc(C)c(S(=O)(=O)N(C)CCO)cc1N(C)S(=O)(=O)c1ccc(Cl)cc1 | -12%
28 | COc1cc(Nc2ncnc3c2nc(N2CCN(Cc4ccc5c(c4)OCO5)CC2)n3C(C)C)cc(OC)c1OC | 5.48%
29 | O=C(COc1ccc2c3c(c(=O)oc2c1)CCC3)Nc1cccc2ncccc12 | 2.18%
30 | Clc1ccc(Cl)c(N2Cc3cc4c(cc3C2)CN(c2cc(Cl)ccc2Cl)C4)c1 | 4.43%
31 | CCCS(=O)(=O)N1CCN(C(C)C)CC1 | 87.2% (active)
32 | COC(=O)c1sc(NC(=O)c2cccc(OC)c2OC)c(C#N)c1C | 15.6%
33 | CCN(CC)CC(=O)Nc1nn(-c2ccccc2)nc1C(N)=O | -0.44%
34 | CSc1ccc(CCNC(=O)c2cc3ccccn3n2)cc1 | -9.21%
35 | O=C(CN1CCN(C(=O)c2cccs2)CC1)c1cccs1 | -1.86%
36 | CSc1ccccc1NC(=O)c1cc2nc(-c3ccc(Br)cc3)cc(C(F)(F)F)n2n1 | -5.34%
37 | CCOc1cc(CN2CCN(Cc3cccc(OC)c3)C(CCO)C2)ccc1O (stereo not given) | -2.92%
38 | c1ccc(CCCNc2nccc(Nc3ccncn3)n2)cc1 | 10.6%
39 | O=C(NCc1ccccc1)c1ccc2c(c1)nc(SCc1ccc([N+](=O)[O-])cc1)n1c3ccccc3nc21 | 13.9%
40 | O=C(Nc1ccc(Cl)c(Cl)c1)C1C2C=CC3(O2)C1C(=O)N(Cc1cccs1)C3C(=O)NC1CCCCC1 (stereo not given) | 6.14%
41 | Cc1ccccc1N1C(=O)NC(=O)/C(=C\c2ccoc2)C1=O | 52.5% (active)
42 | COc1cc(C(=O)N2CCCC2)c([N+](=O)[O-])cc1OC | 9.4%
43 | O=C(O)CCCCCNC(=O)/C(=C\c1ccco1)NC(=O)c1ccccc1 | 52.3% (active)
44 | CC(NC(=O)Cn1c(C2CC2)nc2ccccc21)C1CC2CCC1C2 (stereo not given) | 5%
45 | C=CCNC(=O)C(=O)Nc1ccccc1CC | 19.9%
46 | CC(=O)N1CCN(C(=O)c2ccc(N3CC4CC(C3)c3cccc(=O)n3C4)c(NC(=O)c3cccnc3)c2)CC1 (stereo not given) | 60% (active)

Row | Structure (SMILES) | inhibition
47 | c1ccc(-n2cc(CN3CCOCC3)c(-c3ccc4c(c3)OCCO4)n2)cc1 | 61.7% (active)
48 | Cc1ccc(C(c2cc(Cl)c3cccnc3c2O)N2CCN(c3ccccn3)CC2)cc1 (stereo not given) | -1.76%
49 | Nc1nccc(-c2ccc3nc(C4COc5ccc(Br)cc5C4)[nH]c3c2)n1 (stereo not given) | 8.16%
50 | O=C(NCCc1ccccc1)c1ccc(Cn2c(=S)[nH]c3cc4c(cc3c2=O)OCO4)cc1 | 13.8%
51 | CCN1CCN(CC(=O)Nc2ccc(N(CC)CC)cc2C)CC1 | 70.1% (active)
52 | O=C(CCC(=O)OCc1ccc(Cl)cc1)Nc1ccc([N+](=O)[O-])cc1 | 59.3% (active)
53 | CC(=O)c1ccc(N2CN=C3SCC(=O)N3C2)cc1 | 9.73%
54 | CCOC(=O)c1sc(NC(=O)C(C)Sc2nnc(CNC(=O)c3ccc(Cl)cc3Cl)n2C)c(C(=O)OCC)c1C (stereo not given) | -5.12%
55 | CCN(C(=O)Cc1nc(N)n[nH]1)C1(C(=O)Nc2ccccc2)CCCCC1 | 68.5% (active)
56 | COc1cc(CN2CCN(c3nccn3C)CC2)cc(OC)c1 | 8.7%
57 | CC1(C)CC(=O)C2=C(C1)Nc1ccccc1N(C(=O)Cc1ccccc1)C2c1cccc(F)c1 (stereo not given) | 0.57%
58 | CCOc1cc(/C=N/O)ccc1OCc1cccc(F)c1 | 9.06%
59 | Cc1nn(C(=O)N2CCOCC2)c(C)c1Br | 13.6%
60 | Cc1ccc(-c2nn3c(C)nnc3s2)cc1NC(=O)COc1ccc(Cl)cc1C | -9.16%
61 | Cc1[nH]c(=O)[nH]c(=O)c1S(=O)(=O)N1CCC(Cc2ccccc2)CC1 | -4.65%
62 | Clc1ccc(-c2cc(NCCCn3ccnc3)ncn2)cc1 | 14.7%
63 | COc1ccccc1CN1CCN(c2ccccn2)CC1 | 45.1%
64 | CCC1CCCCN1Cc1c(O)ccc2c(=O)c(Oc3ccc(OC)cc3)c(C(F)(F)F)oc12 (stereo not given) | -1.92%
65 | O=C(N/N=C\c1ccc(Cl)cc1Cl)c1ccccc1O | 9.14%
66 | O=C(O)CNC(=O)/C(=C/c1ccc2c(c1)OCO2)NC(=O)c1cccc(Br)c1 | -6.12%
67 | O=C(COc1ccc(Cl)cc1Cl)Nc1ccc(Br)cn1 | 9.36%
68 | CC/C(C)=N\NC(=O)CCC(=O)Nc1ccccc1 | 7.54%
69 | C/C(=N\Nc1ccc(Cl)nn1)c1ccccc1O | 61.1% (active)

Row | Structure (SMILES) | inhibition
70 | CN1CCN(Cc2c(O)ccc3c2O/C(=C\c2ccccc2Cl)C3=O)CC1 | 2.25%
71 | COc1ccc(C(=O)NC(NC(=O)c2ccc(OC)cc2)c2cccc(OC)c2)cc1 | 9.45%
72 | O=C1NC(=S)N(c2ccccc2)C(=O)/C1=C/c1ccc(N2CCCC2)o1 | 1.33%
73 | O=C(CNCCC1=CCCCC1)Nc1ccc(N2CCCC2)cc1 | 10.5%
74 | COc1cc(-c2cc(C(N)=O)on2)ccc1O | 3.55%
75 | COc1ccc(NC(=O)C2CC(=O)N(c3ccc(Oc4ccccc4)cc3)C2)cc1 (stereo not given) | 12.4%
76 | Cc1c(C(C)NC(=O)c2csc(C(C)C)n2)cnn1-c1ccccn1 (stereo not given) | 1.61%
77 | O=C1O/C(=C(\c2cccc3ccccc23)[N+](=O)[O-])c2ccccc21 | 7.98%
78 | O=C(NCC1CCCO1)C1CCC(Cn2c(SCc3ccc([N+](=O)[O-])cc3)nc3ccccc3c2=O)CC1 (stereo not given) | 1.86%
79 | Cc1cccc(N2C(=O)NC(=O)/C(=C\c3ccc(C)o3)C2=O)c1 | 2.19%
80 | Cc1nc2sc(C(c3ccco3)N3CCC4(CC3)OCCO4)c(O)n2n1 (stereo not given) | 13.4%
81 | COC(=O)c1ccccc1NC(=O)CC1Nc2cc(C)c(C)cc2NC1=O (stereo not given) | 6.95%
82 | CCSc1ccccc1C(=O)N1CCN(c2ccc(-c3ccccn3)nn2)CC1 | 121% (active)
83 | Cn1c(=NC(=O)CCOc2ccccc2)sc2cc(Br)ccc21 | 3.97%
84 | COc1ccc(OC)c(CN2CCN(Cc3ccc(Cl)cc3)CC2)c1 | 82.1% (active)
85 | C/C(N)=C(/C#N)C(=O)COC(=O)c1c2c(nc3ccccc13)/C(=C/c1ccco1)CC2 | 81.7% (active)
86 | Cc1ccc(NC(=O)C2C3NC(=S)N(c4ccc(F)cc4)C2(C)Oc2ccc(Br)cc23)c(C)c1 (stereo not given) | 8.95%
87 | Cc1ccc(OCC(=O)N2CCC(C(=O)O)CC2)cc1C | 6.47%
88 | CCc1ccc(NS(=O)(=O)c2ccc3c(c2)CCN3C(=O)C2CC2)cc1 | 2.16%
89 | Cc1ccccc1C(=O)Nc1ccc(S(=O)(=O)NCc2ccccc2)cc1 | 5.75%
90 | COC(=O)C1(C)NC(c2ccc(C)cc2)C2C(=O)N(c3ccc(C)cc3)C(=O)C21 (stereo not given) | 10.8%
